The results in this text go back to PubChem BioAssay AID1851 (National Center for Advancing Translational Sciences (NCATS), 2009).

Out of some 16,000 compounds screened, about 5,100 (32%) were called active. Roughly 25% stayed inconclusive and do not appear here. Calls follow the shape of the dose curve; as a rule, active = well fitted curve in the direction sought with a large enough effect; inconclusive = small, poorly fitted or top-dose-only effect, or effect the other way; inactive = no such curve, though single readings can be large or run the other way. The list shows a part of the results.
% is scaled to controls: 0 for no effect and ±100 for the full control effect.

Chain of Cytochrome P450 3A4 (Homo sapiens) (P08684 whole entry, looked up): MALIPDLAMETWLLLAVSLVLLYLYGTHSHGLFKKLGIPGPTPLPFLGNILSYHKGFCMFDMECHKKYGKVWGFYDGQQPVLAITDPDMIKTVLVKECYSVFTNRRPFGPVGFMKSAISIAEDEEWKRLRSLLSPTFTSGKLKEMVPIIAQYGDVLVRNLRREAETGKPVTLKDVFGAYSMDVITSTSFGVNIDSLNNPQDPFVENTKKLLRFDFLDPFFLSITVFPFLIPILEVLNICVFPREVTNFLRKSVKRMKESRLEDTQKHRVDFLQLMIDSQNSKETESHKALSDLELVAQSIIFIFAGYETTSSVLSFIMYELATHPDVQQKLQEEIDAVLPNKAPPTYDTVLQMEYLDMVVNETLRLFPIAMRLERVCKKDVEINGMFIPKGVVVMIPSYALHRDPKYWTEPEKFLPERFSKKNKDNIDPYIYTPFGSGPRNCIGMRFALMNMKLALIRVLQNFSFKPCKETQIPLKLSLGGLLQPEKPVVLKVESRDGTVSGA

This assay has as its target Cytochrome P450 3A4 (Homo sapiens) (UniProt P08684). As to the kind of experiment: Cytochrome panel assay with activity outcomes. Conditions: recombinant CYP, pro-luciferin dealkylation, luminescence, p450-cyp3a4; series mostly up to 57.1 µM; activity, negative = inhibition: at the top concentration.
Take `CC(C)NC(=O)N1CC2(CCN(C(=O)c3ccco3)CC2)C1`: the “activity, negative = inhibition” value was -0.152% (inactive).
As a reminder, the AC50 is the concentration giving half of the maximal activity seen. On to `CC(C)On1c(SC(C)C)nc2ccccc2c1=O`, for which the activity, negative = inhibition is 22.8% [at 11.4 µM] (inactive).
Consider `CCn1c(-c2ccccc2Cl)nn(CC(=O)Nc2ccccc2OC)c1=S`, for which the AC50 was 12.6 µM (active).
For the compound `O=C(O)[C@H]1CN[C@H](C(=O)O)C1`, the “activity, negative = inhibition” value was 0.628% (inactive).
Consider `Cc1ccc(Cn2cccc(NC(=O)NCc3ccccc3)c2=O)cc1`, for which the “activity, negative = inhibition” value was -19% (inactive).
As for `CC(C)(C)c1cc(Br)c(O)c(CN(Cc2cc(C(C)(C)C)cc(Br)c2O)C2CCCCC2)c1`, the activity, negative = inhibition was -3.9% [at 11.4 µM] (inactive).
On to `COC(=O)c1sccc1NC(=O)CSc1ccccc1NS(=O)(=O)c1ccc(Cl)cc1`, for which the AC50 was 3.55 µM (active).
For `O=C(N/N=C1/C[C@@H](O)[C@@H](O)[C@@H]2[C@@H]3C(=O)N(Cc4ccccc4)C(=O)[C@H]3CC[C@@H]12)OCc1ccccc1`, the activity, negative = inhibition is -17.8% [at 11.4 µM] (inactive).
Consider `NC(=S)Nc1cc2ccccc2c2ccccc12`, for which the AC50 is 15.8 µM (active).
In the case of `CC(=O)NC(Cc1ccc(F)cc1)C(=O)O` (configuration not stated), the “activity, negative = inhibition” value was 6.9% (inactive).
Turning to `C=C(C)c1cccc(C(C)(C)NC(=O)Nc2cc(C)ccc2OC)c1`, the AC50 is 10 µM (active).
For `CC(=O)Nc1c(S(=O)(=O)c2ccccc2)c2nc3ccccc3nc2n1Cc1ccccc1`, the AC50 is 4.47 µM (active).
Turning to `Cc1ccc(NC(=O)Cn2nc([N+](=O)[O-])c(Br)c2C)cc1C`, the “activity, negative = inhibition” value was -24.1% [at 2.29 µM] (inactive).
For `CN(Cc1ccco1)c1nc(-c2ccc3c(c2)OCO3)nc2ccccc12`, the AC50 was 1.58 µM (active).
Take `O=C(NCC1CCCO1)/C(=C\c1ccco1)NC(=O)c1ccccc1` (configuration not stated): the “activity, negative = inhibition” value was -22.7% (inactive).
On the same count and under the same terms, the figure for `c1nc(NC2CCNCC2)c2cc(-c3ccoc3)ccc2n1` is -15.6% (inactive); for `COC(=O)Nc1nc2ccc(C(=O)c3cccs3)cc2[nH]1` it is -18% (inactive).
`CC(C)(C)n1ncc2c(=O)n(CC(=O)NCc3ccccc3Cl)cnc21`: the activity, negative = inhibition was -27.1% [at 11.4 µM] (inactive).
In the case of `Cc1ccccc1-c1cc(N(C)Cc2ccco2)ncn1`, the “activity, negative = inhibition” value is 21.2% (inactive).
Take `CC(/C=N/n1c(-c2cccnc2)n[nH]c1=S)=C\c1ccccc1`: the AC50 was 2 µM (active).
As for `O=C(c1cnccn1)N1CCC[C@@]2(CCN(c3ccccc3)C2)C1`, the AC50 was 7.94 µM (active).
Consider `O=C(O)CCC(=O)CCC(=O)c1ccccc1`, for which the “activity, negative = inhibition” value was -7.58% (inactive).
`Fc1ccc(Nc2ccnc(-c3ccccc3C(F)(F)F)n2)cc1`: the AC50 was 12.6 µM (active).
For `Cc1cnc(CNc2nc(-c3cccnc3)nc3ccccc23)cn1`, the AC50 is 3.98 µM (active).
`CC12CCC(C(=O)Nc3cccc4ccccc34)(C1Br)C2(C)C` (configuration not stated): the AC50 was 11.2 µM (active).
As to `CSC1=N/C(=C\c2ccc(Br)o2)C(=O)S1`, the activity, negative = inhibition is -3.65% [at 11.4 µM] (inactive).
Consider `COc1ccccc1C1(CC(=O)Nc2nccs2)CCOC(C(C)C)C1` (configuration not stated), for which the AC50 was 6.31 µM (active).
On to `CCOC(=O)c1c(NC(=O)c2ccc(N3CCOCC3)c([N+](=O)[O-])c2)sc(C)c1C`, for which the “activity, negative = inhibition” value is -1.99% (inactive).
As for `O=C1N=C(N2CCOCC2)S/C1=C/c1cccs1`, the activity, negative = inhibition was -4.33% [at 2.29 µM] (inactive).
Regarding `O=S(=O)(Nc1ccc2c(c1)OCCO2)c1cccc2cccnc12`, the AC50 was 15.8 µM (active).
Regarding `COc1ccc(CN2C(=O)CN(C3CCCCCC3)C(=O)C2c2ccc(OC)c(OC)c2)cc1` (configuration not stated), the AC50 was 1.58 µM (active).
`CC[C@H](CO)NCCN[C@@H](CC)CO`: the activity, negative = inhibition was 4.95% [at 25.6 µM] (inactive).
Turning to `CCOC(=O)N1CCC(NC(=O)CS(=O)(=O)Cc2nc(-c3cccc(OC)c3)oc2C)CC1`, the AC50 was 7.08 µM (active).
Take `O=C(Nc1cccn(Cc2ccc(F)cc2)c1=O)NC1CCCCC1`: the AC50 was 15.8 µM (active).
For `NC(N)=[N+]1CCc2ccccc2C1`, the “activity, negative = inhibition” value is -1.96% (inactive).
As to `CCOC(=O)c1cc(-c2ccc(Cl)cc2)nc2c1c(C)nn2CCC#N`, the AC50 was 25.1 µM (active).
Take `COc1cccc(C2=NOC(C(=O)Nc3cccnc3)C2)c1` (configuration not stated): the AC50 is 12.6 µM (active).
With `CS(=O)(=O)Nc1cccc(-c2cncnc2NCc2cccs2)c1`, the AC50 was 0.398 µM (active).
Regarding `CCNc1ncc2ncc(=O)n(C3CC3)c2n1`, the “activity, negative = inhibition” value was -18.8% (inactive).
Take `O=c1[nH]c(=S)[nH]nc1Cc1ccccc1`: the “activity, negative = inhibition” value was 25.9% (inactive).
As to `COc1ccc2[nH]cc(CCNc3ncncc3-c3ccccc3OC)c2c1`, the AC50 is 0.126 µM (active).
The same measure, in the same setting: with `O=C(Nc1cccc(C(F)(F)F)c1)C1CCCN1S(=O)(=O)c1cccc2cccnc12` (configuration not stated) the figure was 11.2 µM (active).
`COc1cc(/C=C\c2ccc(OC)cc2OC)cc(OC)c1`: the half-maximal activity concentration (AC50) is 15.8 µM (active).
Consider `O=C(CSc1nc2ccccc2c(=O)n1NC(=O)c1ccccc1)c1ccc(Cl)cc1`, for which the half-maximal activity concentration (AC50) is 14.1 µM (active).
Take `Cc1ccc(S(=O)(=O)N2CCN(C(=O)CN3CCN(C)CC3)C2)cc1`: the “activity, negative = inhibition” value was -21.9% (inactive).
Consider `O=C(NNS(=O)(=O)c1ccc(Cl)cc1)NC1CCCCC1`, for which the “activity, negative = inhibition” value was 14.5% (inactive).
Regarding `COc1ccc(Cl)cc1NC(=O)NCCCl`, the “activity, negative = inhibition” value is -28.3% (inactive).
Same read-out and setting: with `CC1=C(C)/C(=N\OC(=O)/C=C/c2ccccc2)C=CC1=O` the figure was 1.54% (inactive).
For the compound `Cn1c(N)nc2c(nc(OCc3ccccc3)n2[C@@H]2O[C@H](CO)[C@@H](O)[C@@H]2O)c1=O`, the activity, negative = inhibition is -4.84% [at 11.4 µM] (inactive).
Regarding `COC(=O)c1sccc1NC(=O)CSc1ccc(Cl)cc1`, the activity, negative = inhibition is -2.63% [at 2.29 µM] (inactive).
On the same count and under the same terms, with `C[N+](C)(C)c1cc2c(nn1)Nc1ccccc1S2` the figure was -5.56% [at 11.4 µM] (inactive).
The same measure, in the same setting: the figure for `O=C1CCCN1CC(O)CS(=O)(=O)c1ccccc1` (configuration not stated) is -2.95% (inactive).
